# Experimental data from publication PMC10668032, “Altered binding affinity of SIX1-Q177R correlates with enhanced WNT5A and WNT pathway effector expression in Wilms tumor”.
# In all, about 33,000 sequences were measured (“e-score”: median about -0.05, highest 2% from about 0.38 on). The full list was thinned out, with the highest values kept by preference.
# Target: T1, SIX1-Q177R homeodomain (human, UniProt Q15475 108-198, Q177R)
# T1 sequence: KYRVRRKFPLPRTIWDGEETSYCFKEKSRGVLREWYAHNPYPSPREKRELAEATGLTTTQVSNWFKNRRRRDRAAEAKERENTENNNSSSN
# Assay: universal protein binding microarray; Universal all-10-mer PBM (8x60K, AMADID 030236), 300 nM GST-tagged protein, Alexa Fluor 488 anti-GST; buffer, salt, pH and temperature not stated (as in Berger); high values mean tight binding
# Conditions: protein: ivt; tags: N-terminal GST; dsDNA, one strand shown
# Procedure, shortened: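 Binding of GST-tagged homeodomains is given as 8-mer E-scores from the Universal PBM Analysis Suite. The proteins were produced by in vitro transcription/translation, quantified by anti-GST western blot against a recombinant GST standard curve, and applied in duplicate at 300 nM final concentration to universal 'all 10-mer' protein binding microarrays (8×60K format).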
row,Sequence,binding signal [E-score]
1,ACCTACCC,0.252 ± 0.0152
2,ACACGAGG,0.3796 ± 0.00182
3,GTGTACAA,0.4291 ± 0.00333
4,GCACCCCC,0.311 ± 0.046
5,ACACCCGG,0.4824 ± 0.0027
6,ACGGATCA,0.172 ± 0.0172
7,TAGTGTAA,0.408 ± 0.0318
8,ACCCGGAT,0.301 ± 0.0466
9,GTCGAAAC,0.182 ± 0.0154
10,GGTAAACA,0.188 ± 0.00443
11,GTGTGTCA,0.369 ± 0.0056
12,AAGTGTCT,0.346 ± 0.0141
13,GAACGACA,0.238 ± 0.0152
14,CTTTTACA,0.17 ± 0.0837
15,GACCCGGA,0.184 ± 0.0271
16,ACCACGTG,0.194 ± 0.00218
17,CACTCTAC,0.291 ± 0.0135
18,CATCCACA,0.177 ± 0.00969
19,CCCTACCA,0.167 ± 0.0194
20,ATCACCCC,0.204 ± 0.0194
21,GTGGTGCA,0.189 ± 0.00669
22,ATACCTAC,0.224 ± 0.0121
23,ATTTGACA,0.216 ± 0.00896
24,ATGTGTAA,0.225 ± 0.00674
25,ACCGACCC,0.192 ± 0.0372

row,Sequence,binding signal [E-score]
1,CCCGTCTC,0.239 ± 0.00285
2,GTCGACAC,0.4143 ± 0.00159
3,TGGGAACA,0.172 ± 0.0191
4,GCGGTGTA,0.4849 ± 0.00132
5,GTGCACCA,0.246 ± 0.0146
6,CGATAACA,0.232 ± 0.018
7,CTTGGGGA,0.158 ± 0.0109
8,CACTCCGC,0.256 ± 0.00576
9,ACTCCGCG,0.22 ± 0.00707
10,CCCTTAGG,0.175 ± 0.00592
11,ACACCCTA,0.4661 ± 0.00184
12,CGTGTTTC,0.339 ± 0.0138
13,CACCTCCA,0.293 ± 0.0179
14,ACTTTACA,0.228 ± 0.0604
15,ACTCAACA,0.172 ± 0.00693
16,ATAGAGTC,0.202 ± 0.0331
17,GGGGTGCA,0.273 ± 0.0552
18,CCGTGTAG,0.4463 ± 0.00194
19,AGTAACAC,0.424 ± 0.0116
20,GGTACACA,0.322 ± 0.0315
21,GCTACACC,0.473 ± 0.00658
22,TGTGCACA,0.21 ± 0.0348
23,CCCCGCAA,0.17 ± 0.00535
24,CGTAACAC,0.4096 ± 0.00185
25,CCTTACAC,0.439 ± 0.0105

row,Sequence,binding signal [E-score]
1,GCTAACCC,0.186 ± 0.00969
2,TAGCTACA,0.209 ± 0.0332
3,CCGTATCA,0.245 ± 0.0466
4,GGTGACAC,0.4718 ± 0.00406
5,ACACATAC,0.18 ± 0.0765
6,CTGGTACA,0.21 ± 0.0391
7,CCACCCCC,0.209 ± 0.0542
8,AGACACCC,0.469 ± 0.00936
9,CGCTACAC,0.4023 ± 0.0021
10,GACACATA,0.234 ± 0.0761
11,ATTGACAC,0.438 ± 0.0129
12,CGTGTTAG,0.38 ± 0.00955
13,ACTCCGGA,0.204 ± 0.0189
14,CACACCAC,0.442 ± 0.00998
15,CGTACACC,0.483 ± 0.00107
16,ACACAAGG,0.155 ± 0.0571
17,AACGGGTG,0.314 ± 0.00327
18,CACCGTAC,0.365 ± 0.0199
19,CGATACTA,0.157 ± 0.00168
20,CGTGTAAG,0.428 ± 0.0306
21,GAAGGACA,0.176 ± 0.0303
22,ACACTGCC,0.429 ± 0.0024
23,ACCGTGCC,0.179 ± 0.0325
24,ACCTCCCA,0.191 ± 0.00743
25,CAAACACA,0.19 ± 0.0451

row,Sequence,binding signal [E-score]
1,ACACGGTA,0.385 ± 0.0298
2,CACGGTGA,0.221 ± 0.0367
3,CGACCTCA,0.168 ± 0.0123
4,CGACCCCC,0.256 ± 0.0448
5,ACTGTGCA,0.195 ± 0.0266
6,ATCCGACA,0.238 ± 0.04
7,CTGATACC,0.312 ± 0.00631
8,CATGACAC,0.4733 ± 0.00427
9,GTAAGCAC,0.189 ± 0.00735
10,CCACACCC,0.393 ± 0.0374
11,ATCCACTC,0.203 ± 0.0237
12,TAATGACA,0.203 ± 0.0464
13,GAGGTATA,0.18 ± 0.0163
14,ACTACACC,0.4877 ± 0.000997
15,AGTGTGTC,0.283 ± 0.029
16,GCGACACA,0.262 ± 0.0569
17,CCGACCCC,0.24 ± 0.0393
18,GACGACAC,0.429 ± 0.0137
19,ATACCCAC,0.196 ± 0.0233
20,ACACTCCT,0.391 ± 0.0158
21,CCGCAACA,0.17 ± 0.0293
22,AATACACC,0.46 ± 0.00939
23,AGGGGTTA,0.21 ± 0.0107
24,ACACCGCG,0.4808 ± 0.00187
25,CGGAGTAC,0.229 ± 0.00578

row,Sequence,binding signal [E-score]
1,AGCACCAG,0.247 ± 0.0221
2,CTCCCGGC,0.152 ± 0.0261
3,ACAAGGTC,0.218 ± 0.0287
4,CACTCCTG,0.335 ± 0.0105
5,GCGGGTAA,0.164 ± 0.019
6,ACCCTCGT,0.1905 ± 0.000806
7,CAAACCCC,0.197 ± 0.0505
8,CCGCGTCA,0.156 ± 0.0229
9,TGTCAAAA,0.198 ± 0.0336
10,ACGATAGT,0.157 ± 0.0172
11,CCCCTTAC,0.245 ± 0.00846
12,AGGTCGTG,0.264 ± 0.0209
13,AGTGTAAG,0.415 ± 0.026
14,GTAGTACA,0.277 ± 0.0241
15,AGGTTACA,0.182 ± 0.0252
16,CACCTCTG,0.2874 ± 0.00224
17,GTGTCTCA,0.371 ± 0.00405
18,CAATACAC,0.371 ± 0.0193
19,AACACACC,0.395 ± 0.0142
20,GTGCACAC,0.271 ± 0.021
21,ACCAACGA,0.187 ± 0.00325
22,ATACCGCA,0.179 ± 0.00528
23,CACGGGAG,0.17 ± 0.0204
24,AACACCCT,0.4609 ± 0.00173
25,AACACGTC,0.309 ± 0.0249

row,Sequence,binding signal [E-score]
1,CACGCCGG,0.287 ± 0.0131
2,GGATCATA,0.184 ± 0.0113
3,CACCTGAG,0.183 ± 0.0139
4,GTCTACAC,0.42 ± 0.0105
5,ACACTTCC,0.349 ± 0.026
6,ACCTTACA,0.192 ± 0.02
7,ACACCGCC,0.4737 ± 0.0034
8,AACCCCGT,0.174 ± 0.0274
9,ACGAACAC,0.3992 ± 0.00182
10,CACCTTGG,0.344 ± 0.0104
11,CACACTCA,0.21 ± 0.0192
12,ATACCGAC,0.173 ± 0.0172
13,ACACGAAG,0.346 ± 0.00991
14,CACCGTCC,0.276 ± 0.00535
15,CCGTGCAC,0.198 ± 0.0196
16,ACCCACCA,0.2 ± 0.00308
17,CATACACC,0.4625 ± 0.00144
18,CACGACTG,0.19 ± 0.0173
19,CTGCACCC,0.209 ± 0.0458
20,AGGGGGTA,0.358 ± 0.00366
21,AACACTGC,0.375 ± 0.0233
22,GGTGTAAA,0.476 ± 0.0157
23,AGGGATCC,0.212 ± 0.0252
24,AGTGTATA,0.359 ± 0.0244
25,CACTAATG,0.164 ± 0.0232

row,Sequence,binding signal [E-score]
1,GTACTCGA,0.19 ± 0.0242
2,ATACCCTG,0.31 ± 0.0148
3,ACCCAGTG,0.21 ± 0.0315
4,CGCGCTAC,0.15 ± 0.0294
5,CGTACCCC,0.24 ± 0.0402
6,AGACCCCC,0.214 ± 0.0497
7,CGTGTACC,0.4357 ± 0.00135
8,AACACCGG,0.4831 ± 0.000693
9,ACTACACA,0.265 ± 0.0483
10,GCGATCCC,0.182 ± 0.0137
11,GGAGTGCA,0.17 ± 0.0126
12,TCCCCTAA,0.172 ± 0.0106
13,GGGTGCAA,0.261 ± 0.0357
14,CACACAAC,0.153 ± 0.0694
15,ACGACACA,0.273 ± 0.0776
16,ACAGTACA,0.203 ± 0.0245
17,GGACACCC,0.48 ± 0.00768
18,CACCCTTC,0.31 ± 0.0119
19,TACTCCAA,0.198 ± 0.0212
20,ACCCGCGG,0.171 ± 0.0326
21,CCGCCGTA,0.164 ± 0.00253
22,CTGACACA,0.297 ± 0.0288
23,GAGGTATC,0.337 ± 0.00525
24,ACTGACAA,0.153 ± 0.0151
25,GATACCCA,0.3616 ± 0.000587

row,Sequence,binding signal [E-score]
1,ACCCCCGA,0.298 ± 0.0252
2,GATTGAAC,0.162 ± 0.0507
3,ATTCCGTG,0.2 ± 0.0598
4,CGGCACCA,0.181 ± 0.0154
5,CCGTGGTA,0.166 ± 0.0401
6,ACCCGGCT,0.202 ± 0.0126
7,CCAGTGTC,0.431 ± 0.00754
8,AACACATA,0.17 ± 0.0243
9,ATCACACG,0.318 ± 0.0128
10,CCCCCGGC,0.2104 ± 0.00182
11,ACCCTAGT,0.269 ± 0.00753
12,AAAACACC,0.437 ± 0.0129
13,CTGTGTAC,0.229 ± 0.0232
14,ACGGTGCA,0.2931 ± 0.00041
15,CCCCGCCC,0.223 ± 0.0451
16,CGGGTGGA,0.173 ± 0.033
17,AAGAGTTA,0.172 ± 0.0103
18,AATGACCC,0.181 ± 0.0204
19,CTGGATAC,0.222 ± 0.0101
20,AAGACACT,0.3744 ± 0.00267
21,AAGCGGTG,0.214 ± 0.0624
22,CCCGTAGG,0.178 ± 0.00511
23,CGAGGAAC,0.197 ± 0.0457
24,ATGATCCC,0.251 ± 0.0242
25,ACACGGAA,0.398 ± 0.0244

row,Sequence,binding signal [E-score]
1,GACACGCA,0.416 ± 0.0252
2,ACCCCGCA,0.259 ± 0.0114
3,GTGTGCTA,0.321 ± 0.0179
4,TGTAAACA,0.262 ± 0.00791
5,CACGAGTA,0.167 ± 0.0394
6,GCACCGCA,0.169 ± 0.0396
7,GTGCCAAC,0.156 ± 0.0339
8,AAAAGGTG,0.195 ± 0.0717
9,CCCGCACA,0.228 ± 0.0266
10,AGTGACCC,0.234 ± 0.019
11,GCGGTCGA,0.152 ± 0.00747
12,ATGACACC,0.4917 ± 0.00156
13,CGTGTAAA,0.435 ± 0.0253
14,CCGGTTAC,0.1852 ± 0.000205
15,GGATACCA,0.327 ± 0.00751
16,AGGGTGCG,0.226 ± 0.0208
17,CCACCGGA,0.203 ± 0.037
18,GTATCGTA,0.18 ± 0.0138
19,ATTGTGTA,0.151 ± 0.0397
20,GCACCCGA,0.235 ± 0.00309
21,CAACCCCC,0.242 ± 0.0559
22,CAGTGTCC,0.374 ± 0.0168
23,TCGGATAA,0.194 ± 0.0204
24,CTAGGGTA,0.236 ± 0.0217
